IDE exosite inh – insulin-degrading enzyme (human) exo-site inhibition. purified IDE, FL-6b probe fluorescence polarization; active compounds read low. z-score at 20 µM. P14735. actives 6.3% (n = 17,000);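 active means z-score of -3 or lower, meaning strong loss of probe binding signal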;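 further: His-tagged human IDE residues 42-1019 made in E. coli with 30 nM FL-6b probe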
Active calls of the source: *; ! = a repeat was not active. This excerpt belongs to a sample that is enriched for hits.

SMILES	IDE exosite inh
O=C(Cc1ccccc1)N1CC(=O)N2[C@H](CO)[C@@H](c3ccc(Br)cc3)[C@@H]2C1	-2.17
C[C@@H]1CN([C@@H](C)CO)C(=O)c2cc(C#Cc3ccccc3)cnc2O[C@@H]1CN(C)C(=O)c1ccccc1	-4.04*
COc1ccccc1-c1cnc2c(c1)C(=O)N([C@@H](C)CO)C[C@H](C)[C@H](CN(C)C(=O)CC1CC1)O2	0.282
COCC(=O)N1CC(=O)N2[C@H](C1)[C@H](c1ccc(C#Cc3cccnc3)cc1)[C@@H]2CO	1.45
COc1cccc(-c2ccc([C@@H]3[C@@H](CO)N4CCCCN(C(=O)c5ccc(F)cc5)C[C@H]34)cc2)c1	-1.66
CCCN1C[C@H](C)[C@@H](OC)CN(C)C(=O)c2cc(NS(=O)(=O)c3ccccc3)ccc2OC[C@H]1C	0.522
O=C(c1cccnc1)N1CC(=O)N2[C@H](CO)[C@@H](c3ccc(/C=C/c4ccccc4)cc3)[C@H]2C1	-5.41*
CC(C)NC(=O)NCC[C@@H]1CC[C@H](NS(=O)(=O)c2ccc(Oc3ccccc3)cc2)[C@@H](CO)O1	0.147
CNC[C@@H]1Oc2cc(C#Cc3ccccc3OC)ccc2S(=O)(=O)N([C@@H](C)CO)C[C@H]1C	-0.397
COc1cccc(-c2ccc([C@H]3[C@H](CO)N4CCCCN(C(=O)c5ccc6c(c5)OCO6)C[C@@H]34)cc2)c1	0.902
COc1ccc(S(=O)(=O)Nc2ccc3c(c2)OC[C@H](C)NC[C@@H](C)[C@H](OC)CN(C)C3=O)cc1	0.617
COCC(=O)N1[C@H](CO)[C@@H](c2ccccc2C2=CCCCC2)[C@@H]1C#N	-0.318
CCCC#Cc1ccc([C@H]2[C@H](CO)N3C(=O)CN(C(=O)c4cccc(F)c4)C[C@@H]23)cc1	0.269
Cc1ccccc1-c1ccc(C2[C@@H]3CN(S(=O)(=O)c4ccccc4C)C[C@H]2N3)cc1 (stereo partly drawn)	-10.8*!
CC[C@@H]1C/C=C\CCNC(=O)CCC(=O)N1	-1.13
CC(C)[C@@H]1COCc2cnnn2CCC[C@@H](C)C(=O)N1	-0.255
O=C(C1CCC1)N1CC(=O)N2[C@@H](CO)[C@H](c3ccc(-c4cccnc4)cc3)[C@@H]2C1	1.11
CC(=O)N(C)C[C@@H]1[C@@H](c2ccc(-c3ccccc3F)cc2)[C@H](CO)N1C(C)=O	-1.92
CCCC(=O)N1CC2(C1)CN(Cc1cccnc1)[C@@H](CO)c1[nH]c3cc(OC)ccc3c12	-2.29
O=C(C[C@@H]1CC[C@H]2[C@@H](COC[C@H](O)CN2S(=O)(=O)c2ccccc2)O1)NCC1CCCCC1	-1.11
N#C[C@H]1[C@H](c2ccc(C#Cc3ccccc3F)cc2)[C@@H](CO)N1C(=O)C1CCOCC1	-5.92*
CCCC(=O)Nc1ccc2c(c1)C(=O)N(C)C[C@@H](OC)[C@H](C)CN(C(=O)c1ccccn1)[C@@H](C)CO2	0.963
COc1ccccc1C#Cc1ccc([C@@H]2[C@@H](C#N)N(C(=O)C3CCC3)[C@H]2CO)cc1	-4.83*
N#C[C@H]1[C@@H](c2ccc(C#Cc3ccc(F)cc3)cc2)[C@H](CO)N1C(=O)C1CCCC1	5.36
COc1ccccc1C#Cc1ccc([C@H]2[C@H]3CN(C(=O)C4CCC4)CCCCN3[C@H]2CO)cc1	-17.5*
SMILES	IDE exosite inh
COc1cccc(C#Cc2ccc([C@@H]3[C@@H](CO)N(C(=O)C4CCCCC4)[C@H]3C#N)cc2)c1	4.66
CCNC(=O)[C@@H]1[C@@H](CO)[C@@H]2Cn3c(ccc(-c4cncnc4)c3=O)[C@@H]2N1C(=O)NC1CCCC1	-0.808
COc1ccccc1-c1ccc([C@H]2[C@@H](CO)N(C(=O)C3CCOCC3)[C@H]2C#N)cc1	-8.25*
COc1ccccc1NC(=O)N1CCCCN2[C@H](CO)[C@@H](c3ccc(-c4cccc(C)c4)cc3)[C@@H]2C1	-2.84
COc1ccc(C#Cc2ccc([C@@H]3[C@H](CO)N4CCCCN(C)C[C@@H]34)cc2)cc1	-0.0839
C[C@@H]1CCCCO[C@@H](CN(C)C(=O)Cc2ccccc2)[C@@H](C)CN([C@@H](C)CO)C(=O)c2cc(NS(C)(=O)=O)ccc2O1	1.22
N#C[C@H]1[C@H](c2ccc(-c3ccccc3)cc2)[C@H](CO)N1C(=O)Cc1ccccc1	2.24
COc1ccccc1NC(=O)N1C[C@@H](O)COC[C@@H]2O[C@@H](CC(=O)NCCc3ccncc3)CC[C@H]21	1.42
CS(=O)(=O)N1CC(=O)N2[C@H](CO)[C@H](c3ccc(C#Cc4cccc(F)c4)cc3)[C@@H]2C1	-9.05*
Cc1cccc(-c2ccc([C@@H]3[C@H](CO)N4CCCCN(S(=O)(=O)c5cn(C)cn5)C[C@@H]34)cc2)c1	-19.5*
CC(C)NC(=O)N1[C@@H](CO)[C@@H]2c3ccccc3N(C)C[C@@H]21	3.1
CCCN1C[C@H](C)[C@H](OC)CN(C)C(=O)c2cc(NS(=O)(=O)c3ccccc3)ccc2OC[C@H]1C	0.617
COc1cccc(C(=O)Nc2ccc3c(c2)C(=O)N(C)[C@@H]2CC[C@@H](CC(=O)NCc4ccc(F)cc4)O[C@H]2CO3)c1	-0.977
O=C(Nc1ccccc1)N1CC(=O)N2[C@H](CO)[C@@H](c3ccc(-c4ccc(F)cc4)cc3)[C@@H]2C1	2.14
COc1ccc(NC(=O)Nc2cccc3c2O[C@H](CN(C)Cc2ccc(C(=O)O)cc2)[C@H](C)CN([C@H](C)CO)C3=O)cc1	-0.0879
O=C(c1ccncc1)N1CC(=O)N2[C@H](C1)[C@@H](c1ccc(-c3ccccc3F)cc1)[C@@H]2CO	-7.36*
CC(C)NC(=O)N1[C@H](CO)[C@@H](c2ccc(C#CC3CC3)cc2)[C@@H]1C#N	5.69
Cn1cnc(S(=O)(=O)N2CCCCN3[C@H](C2)[C@@H](c2ccc(C#CC4CCCC4)cc2)[C@@H]3CO)c1	1.21
COc1cccc(S(=O)(=O)N2CCCCN3[C@H](C2)[C@@H](c2ccc(-c4ccccc4)cc2)[C@@H]3CO)c1	2.99
O=C(Cc1ccccc1)N1CC(=O)N2[C@@H](CO)[C@H](c3ccc(C#Cc4ccccc4)cc3)[C@@H]2C1	-2.76
C/C=C/c1ccc([C@@H]2[C@@H](CN(CC)C(=O)CC)N(S(C)(=O)=O)[C@H]2CO)cc1	3.03
CN(C)CC#Cc1ccc([C@@H]2[C@H]3CN(C(=O)C4CCC4)CCCCN3[C@H]2CO)cc1	0.919
CC(=O)N1CC(=O)N2[C@H](CO)[C@H](c3ccc(C#CC(C)C)cc3)[C@@H]2C1	0.767
CC(=O)N1CCCCN2[C@H](CO)[C@H](c3ccc(-c4cccc(C(=O)N(C)C)c4)cc3)[C@H]2C1	2.78
CC(C)NC(=O)N1CCCCN2[C@@H](CO)[C@H](c3ccc(C#Cc4ccccc4F)cc3)[C@@H]2C1	-12.7*
SMILES	IDE exosite inh
O=C(Nc1ccc2c(c1)[C@H]1C[C@@H](CC(=O)N3CCOCC3)O[C@@H](CO)[C@H]1O2)Nc1ccccc1F	-0.814
CC(C)(O)C#Cc1ccc([C@@H]2[C@H](CO)N3CCCCN(C(=O)c4cccnc4)C[C@@H]23)cc1	0.937
O=S(=O)(c1cccs1)N1CCCCN2[C@H](C1)[C@H](c1ccc(/C=C/c3ccccc3)cc1)[C@@H]2CO	-0.702
N#C[C@H]1N[C@@H](CO)[C@@H]1c1ccc(C#CC2CCCC2)cc1	1.05
CN1C(=O)c2cc(NC(=O)Nc3ccccc3F)ccc2OC[C@H]2O[C@@H](CC(=O)NCCc3ccncc3)CC[C@@H]21	-0.532
O=C(Cc1ccccc1)N1CC(=O)N2[C@H](CO)[C@@H](c3ccc(C#Cc4ccccc4)cc3)[C@H]2C1	-1.77
C[C@H](NC(=O)C[C@@H]1CC[C@H]2[C@@H](COc3ccc(NC(=O)C4CCOCC4)cc3C(=O)N2C)O1)c1ccccc1	-0.769
